Bioassay records from PubChem.
The sample as a whole holds a higher share of hits than the screen did.
Pf Dd2 growth – qHTS Primary assay for Inhibitors of Plasmodium falciparum Dd2 growth in vitro; P. falciparum Dd2 growth, SYBR Green, 72 h; Potency, µM (titrated, usually from 28.9 µM), for inactives: top-dose activity, negative = inhibition, hits mostly inhibitors; 4.3% of 120,000 active; AID 1347417, 2020; active means well fitted inhibition curve with a large enough effect;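 further: plate controls were DMSO vehicle for no effect and reference drug for full effect; nearly all actives have a fitted effect of over 65% in size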
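Readout: SYBR Green fluorescence, 485 nm excitation, 535 nm emission, after ~16 h lysis at 37C. Before that, Dd2-infected red cells (2.5% hematocrit) grew 72 h with compound, 29 uM top final concentration.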
* marks the source's active call; other numbers are inactive results; i = inactive; [ ] = another dose, or the depositor's remark. Potency means the concentration at half of the fitted maximal effect.

SMILES	Pf Dd2 growth
Cc1cccc(C(=O)N2CCCC(c3nnnn3C)C2)c1 (stereo unspecified)	18%
Cc1ncnc(N2CCC3(CC2)CC(=O)N(CCCc2ccccc2)C3)c1C	-21%
Cc1cc(=O)n(CC(=O)Nc2c(C)cccc2C)c(-c2ccc(F)cc2)n1	i
Cc1ccccc1OCC1CN(Cc2c[nH]c3ccccc23)C(=O)c2c(ccnc2-c2ccc(OCC(=O)O)cc2)O1 (stereo unspecified)	-14%
CN(C)C(=O)c1ccc(-c2nnc3ccc(NC(=O)C4CCC4)cn23)cc1	4µM*
Cc1ccccc1C(=O)N1C(C(=O)NC2CC2)COC12CCN(C(=O)c1cccc(Cl)c1)CC2 (stereo unspecified)	i
Cc1nn(-c2ccc(F)cc2)c(Oc2ccc(F)cc2F)c1CCC(=O)NCC1CCCO1 (stereo unspecified)	i
Cc1ccc(Cl)cc1N1CCN(c2nc3ccc(C(=O)c4ccccc4)cc3n3cnnc23)CC1	-4%
Cc1cc(C)c2c(=O)cc(C(=O)Nc3sc4c(c3C(=O)NCc3cccnc3)CCCC4)oc2c1	27%
Cc1ccc(S(=O)(=O)N(CC(O)Cn2c3ccccc3c3ccccc32)c2cccc(C(N)=O)c2)cc1 (stereo unspecified)	10µM*
COc1ccc(Nc2ccc3nnc(-c4ccc(C)cn4)n3n2)cc1	-11%[44.1 µM]
Cc1ccccc1CN1Cc2nc(-c3cnn(Cc4ccccc4)c3)ccc2OCC1=O	-40%[44.1 µM]
Cc1nc(-c2ccccc2)n(CC(=O)Nc2ccc(F)c(Cl)c2)c(=O)c1CCO	8.9µM*
COc1ccc(-c2nc(C3CC3)nc3c2CN([S+](=O)([O-])c2ccccc2)CC3)cc1	-29%
O=C(c1ccncc1)N1CCC(Oc2ccc(-c3noc(-c4ccccc4)n3)cc2)C1 (stereo unspecified)	-4%[5.79 µM]
COCCn1c(C)cnc1CCNS(=O)(=O)c1c(C)nn(C)c1C	31%
COc1ccc(-c2nc(C)nc3c2CCN(C(=O)c2ccc4c(c2)OCO4)CC3)cc1	i
CCOc1ccc(NC(=O)c2c(NCc3cccnc3)sc3c2CCC(C)C3)cc1 (stereo unspecified)	i
CCc1ccccc1NC(=O)Cn1nnc(C(=O)NCc2ccccc2Cl)c1N	-6%
CCOc1ccccc1C1NC(=O)N(CC(=O)Nc2ccccc2C)C2=C1C(=O)OC2 (stereo unspecified)	i
CC1CCCCN1Cc1c(O)ccc2c(=O)c(-c3ccc(Cl)cc3)coc12 (stereo unspecified)	2.2µM*
Cn1nc(-c2ccccc2)cc1[C@H]1CN2CC[C@H]1C[C@@H]2CNS(=O)(=O)Cc1ccccc1	i
CC(C)(C)OC(=O)N1CCC(c2c(C(=O)Nc3ccc4c(c3)OCCO4)cnn2-c2ccc(Cl)cc2)CC1	7.1µM*
CN(Cc1ccccc1)C(=O)[C@@H]1Cc2nc[nH]c2CN1C(=O)CCC(=O)O	12%[44.1 µM]
O=C(O)CC[C@@H]1CN(C(=O)c2ccc(CO)o2)CC[C@@H]1N1CCOCC1	25%
SMILES	Pf Dd2 growth
COc1ccccc1Nc1ncc2c(n1)CN(C(=O)c1cccc(O)c1)CCN2	-4%[44.1 µM]
CN1C(=O)c2cccn2CC1CNS(=O)(=O)c1ccc(F)cc1 (stereo unspecified)	5%
Clc1cccc(CN2CC[C@H](c3nc4ccccc4[nH]3)C2)c1	i
O=C(c1ccccc1Cl)N1CCC2(CC1)CC(=O)N(c1ccccc1)c1ccccc1O2	-23%
CCOC(=O)c1c(NC(=O)c2ccc(S(=O)(=O)N3CCC(C)CC3)cc2)sc2c1CCN(CC)C2	8.9µM*
CCN(CC)C(=O)c1ccccc1NC(=O)c1cccc(S(=O)(=O)N2CCC(C)CC2)c1	52%[5.79 µM]
O=C(CC1COCCN1)N(CCc1c[nH]c2ccccc12)C1CCCCC1 (stereo unspecified)	8.9µM*
CCN1CC2(CCC1=O)CCN(Cc1ccc(C(F)(F)F)c(F)c1)CC2	-8%
O=C(COc1ccccc1)N1C[C@@H]2C[C@H](C1)c1c(NS(=O)(=O)c3ccccc3)ccc(=O)n1C2	-25%
COc1ccc(CNC(=O)Cn2c(N3CCc4ccccc4C3)nc(C)cc2=O)cc1	8.9µM*
Cc1ccc(CNC(=O)C2(C)CCCCC(=O)N2)o1 (stereo unspecified)	139%
O=C(Nc1ccc2c(c1)CN(Cc1ccccc1F)C(=O)CO2)c1ccc(Cl)cc1	-1%
Cc1cccc(C)c1-c1cc(C(=O)NC2CC2)c2cnn(C)c2n1	1%
O=C(NC[C@H]1OC[C@@H](N(Cc2ccccc2F)Cc2ccccc2F)[C@@H]1O)c1ccccc1	i
COc1cccc(Nc2ccc3c(n2)C(C)(C(=O)NC(C)C)CN(C)C3)c1 (stereo unspecified)	2.5µM*
CCc1noc(C)c1C(=O)N1CCCC(CO)(CC=C(C)C)C1 (stereo unspecified)	-13%
CCN(CC)C(=O)C1CCN(S(=O)(=O)c2c(C)noc2/C=C/c2cccc(OC)c2)CC1	-21%
